PAFAH1B3 FP inh: blocks human PAF acetylhydrolase 1B catalytic subunit 3; Q15102; recombinant PAFAH1B3, FP-rhodamine probe, fluorescence polarization; inhibition, % at 3.39 µM; actives 0.28% (n = 340,000); AID 492972;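 active = inhibition above the screen-wide average of all tested compounds plus 3 SD, cut at about 25% in these data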;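 note: 0% = enzyme with DMSO only and 100% = wells lacking PAFAH1B3 protein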
PAFAH2 inh: PAFAH2 (human) inhibition. Q99487. recombinant PAFAH2, FP-rhodamine activity probe, fluorescence polarization. inhibition, % at 3.39 µM. actives 0.99% (n = 340,000). AID 492956;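 active = inhibition above the mean over all tested compounds plus 3 SD, cut at about 30% in these data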;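 note: inhibitors block probe labeling of enzyme so polarization drops; 0% = enzyme with DMSO and 100% = wells lacking PAFAH2 protein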
PAFAH1B2 FP inh: blocks human PAF acetylhydrolase 1b catalytic subunit 2; P68402; recombinant PAFAH1B2, FP-rhodamine activity probe, fluorescence polarization; inhibition, % at 3.39 µM; actives 1.2% (n = 340,000);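 active = inhibition above the mean of all tested compounds plus 3 SD, cut at about 24% in these data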;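 note: 0% = enzyme with DMSO and 100% = wells lacking PAFAH1B2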
eLon inh: inhibitors of E. coli Lon protease; P0A9M0; purified E. coli Lon protease, fluorescence polarization; inhibition, % at 7.94 µM; actives 0.42% (n = 360,000); AID 602123; in the data active = inhibition above about 13%, passing the limit was not always enough;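 note: 0% = enzyme with probe and DMSO and 100% = no enzyme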
pPAFAH FP inh: pPAFAH (human) enzyme inhibition; recombinant pPAFAH, FP-rhodamine probe fluorescence polarization; inhibition, % at 3.39 µM; AID 463082; Q13093; actives 1.5% (n = 330,000);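 active = inhibition above the mean inhibition across the screen plus 3 SD, cut at about 25% in these data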;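 note: inhibitors block binding of the rhodamine activity-based probe so polarization drops; 0% = enzyme with DMSO and 100% = wells lacking pPAFAH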
Target sequence (Q13093 whole entry, looked up): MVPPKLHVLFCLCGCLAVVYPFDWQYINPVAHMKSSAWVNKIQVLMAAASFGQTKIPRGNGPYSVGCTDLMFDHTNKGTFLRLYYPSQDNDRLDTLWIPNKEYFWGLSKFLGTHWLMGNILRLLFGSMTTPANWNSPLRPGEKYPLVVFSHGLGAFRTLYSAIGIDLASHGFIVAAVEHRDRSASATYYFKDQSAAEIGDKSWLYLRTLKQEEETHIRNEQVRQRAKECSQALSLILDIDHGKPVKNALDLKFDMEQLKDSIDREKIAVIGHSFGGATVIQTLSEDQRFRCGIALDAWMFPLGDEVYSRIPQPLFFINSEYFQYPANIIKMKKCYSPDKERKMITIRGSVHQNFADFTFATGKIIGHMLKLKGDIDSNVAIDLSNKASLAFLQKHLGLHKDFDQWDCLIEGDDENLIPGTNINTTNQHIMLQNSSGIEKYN
Rin1-Abl PPI inh: inhibitors of human Rin1-Abl protein interaction; TR-FRET Rin1/Abl binding, biochemical; inhibition, % at 7.35 µM; actives 0.4% (n = 360,000); AID 588664; in the data active = inhibition above about 5%, passing the limit was not always enough
E coli Lon conf: E. coli Lon inhibition confirmation; shares compounds with eLon inh; actives 31% (n = 1,400); purified E. coli Lon, fluorescence polarization; inhibition, % at 7.94 µM; AID 602230; in the data active = inhibition above about 16%;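 note: 0% = enzyme with probe and DMSO and 100% = no enzyme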
The depositor's hits bear a star. In the library only some 3.1% were active in any assay of this set; here they are far more common.

Screening CN(C(=O)C(C)(C)C)[C@H]1C[C@H]2c3[nH]c4ccccc4c3CCN2C(=O)[C@H]1CO returned eLon inh 14*, Rin1-Abl PPI inh -2 and E coli Lon conf -11.
Screening CN1CC=C2C(C#N)=C(N)C(C#N)(C#N)C(Cc3ccccc3)C2C1 (configuration not stated) returned PAFAH1B3 FP inh -4, PAFAH2 inh 3, PAFAH1B2 FP inh 6, eLon inh 39*, pPAFAH FP inh 14, Rin1-Abl PPI inh 4 and E coli Lon conf 9.
Cc1ccc(NC(=O)CNC(=O)c2ccc(OC(F)F)cc2)cc1S(=O)(=O)N1CCCCCC1 was read as PAFAH1B3 FP inh -4, PAFAH2 inh 1, PAFAH1B2 FP inh -3, eLon inh 1 and Rin1-Abl PPI inh 3.
Screening CC(=O)NN1C(=O)/C(=C\c2ccccc2)SC1=S returned PAFAH1B3 FP inh 9, PAFAH2 inh 18, PAFAH1B2 FP inh 14, eLon inh 1, pPAFAH FP inh 6 and Rin1-Abl PPI inh -1.
CC1(C(=O)NCCc2c[nH]c3ccccc23)CCN1Cc1csc2ccccc12 (configuration not stated) was read as eLon inh -3 and Rin1-Abl PPI inh 0.
For O=Cc1cc(N=Nc2ccccc2Cl)ccc1O the results were PAFAH1B3 FP inh 13, PAFAH2 inh 10, PAFAH1B2 FP inh 9, eLon inh 25*, pPAFAH FP inh 28*, Rin1-Abl PPI inh 1 and E coli Lon conf 36*.
Screening CCc1ccc(C(=O)Nn2cnc3ccccc3c2=O)cc1 returned PAFAH1B3 FP inh 7, PAFAH2 inh 4, PAFAH1B2 FP inh 5, eLon inh 8, pPAFAH FP inh -2 and Rin1-Abl PPI inh 4.
COc1cc(NC(C)CCCNC(C)C)c2ncccc2c1OC (configuration not stated) was read as PAFAH1B3 FP inh 18, PAFAH2 inh -2, PAFAH1B2 FP inh 4, eLon inh 30*, Rin1-Abl PPI inh 3 and E coli Lon conf 14.
Screening CN(C)CCN(C)Cc1c2ccccc2c(CN(C)CCN(C)C)c2ccccc12 returned PAFAH1B3 FP inh 2, PAFAH2 inh 12, PAFAH1B2 FP inh 8, eLon inh 125*, pPAFAH FP inh 0, Rin1-Abl PPI inh -6 and E coli Lon conf 47*.
Screening CCc1ccc(NC(=O)CS(=O)CC(=O)Nc2ccc(-n3cnnn3)c(C)c2)cc1 (configuration not stated) returned PAFAH1B3 FP inh -1, PAFAH2 inh -18, PAFAH1B2 FP inh 3, eLon inh -3, pPAFAH FP inh -4 and Rin1-Abl PPI inh 1.
Screening CCOC(=O)NC(=O)/C(C#N)=C\Nc1sccc1C(=O)OC returned PAFAH1B3 FP inh 1, PAFAH2 inh 3, PAFAH1B2 FP inh -1, eLon inh active, pPAFAH FP inh 17, Rin1-Abl PPI inh -5 and E coli Lon conf 2.
Screening COc1ccc2oc(C(=O)OCC(=O)NC3CCS(=O)(=O)C3)c(C)c2c1 (configuration not stated) returned eLon inh -21 and Rin1-Abl PPI inh 2.
Screening CN(CC(=O)Nc1cccc(F)c1)C(=O)c1cc(S(=O)(=O)N2CCN(c3ccccc3)CC2)ccc1Cl returned PAFAH1B3 FP inh -1, PAFAH2 inh 5, PAFAH1B2 FP inh 2, eLon inh -2, pPAFAH FP inh 3 and Rin1-Abl PPI inh 0.
Screening COc1ccc(CCNC(=O)COC(=O)/C=C/c2ccc(OCC#N)c(OC)c2)cc1OC returned PAFAH1B3 FP inh -9, PAFAH2 inh 11, PAFAH1B2 FP inh 5, eLon inh -7, pPAFAH FP inh 3 and Rin1-Abl PPI inh -6.
Screening ON(CCc1ccccn1)CCc1ccccn1 returned PAFAH1B3 FP inh 1, PAFAH2 inh 6, PAFAH1B2 FP inh 7, eLon inh 38*, Rin1-Abl PPI inh 4 and E coli Lon conf 25*.
`CCn1c(CCC(=O)N(C)CC(=O)Nc2cccc(F)c2)nc2cc(S(=O)(=O)N(C)C)ccc21` gave PAFAH1B3 FP inh 12, PAFAH2 inh 11, PAFAH1B2 FP inh 3, eLon inh 15*, pPAFAH FP inh 6, Rin1-Abl PPI inh 1 and E coli Lon conf 5.
Screening Cc1noc(C)c1S(=O)(=O)N(C)C[C@@H]1OCc2cnnn2CCCC(=O)N([C@@H](C)CO)C[C@H]1C returned eLon inh 15*, Rin1-Abl PPI inh -4 and E coli Lon conf -10.
`C[C@@H]1CN([C@H](C)CO)C(=O)CCCn2nncc2CO[C@H]1CN(C)C(=O)Nc1cccc2ccccc12` gave eLon inh -8 and Rin1-Abl PPI inh 1.
OCC[C@H]1C[C@H](O)[C@@H](O)[C@]2(OCc3ccccc32)O1 was read as PAFAH1B3 FP inh 13, PAFAH2 inh 3, PAFAH1B2 FP inh 2, eLon inh -15, pPAFAH FP inh -2 and Rin1-Abl PPI inh 1.
Screening O=C1NC(=O)/C(=C/c2ccccc2OCc2ccccc2)S1 returned PAFAH1B3 FP inh 10, PAFAH2 inh 5, PAFAH1B2 FP inh 16, eLon inh -6, pPAFAH FP inh 3 and Rin1-Abl PPI inh -1.
Screening O=[n+]1c2c(n([O-])c3cc(F)c(N4CCCC4)cc31)CCCC2 returned PAFAH1B3 FP inh -12, PAFAH2 inh -7, PAFAH1B2 FP inh 0, eLon inh 114*, pPAFAH FP inh 6, Rin1-Abl PPI inh -16 and E coli Lon conf 111*.
Screening Nc1c(C(=O)NC2CC2)c2nc3ccccc3nc2n1-c1ccc2c(c1)OCO2 returned PAFAH1B3 FP inh 0, PAFAH2 inh 8, PAFAH1B2 FP inh 1, eLon inh 19*, pPAFAH FP inh -3, Rin1-Abl PPI inh 0 and E coli Lon conf 31*.
For O=C(c1cccs1)N(CC1CCCO1)c1nc(-c2ccccc2)cs1 (configuration not stated) the results were PAFAH1B3 FP inh -1, PAFAH2 inh -1, PAFAH1B2 FP inh 5, eLon inh 17*, pPAFAH FP inh 5, Rin1-Abl PPI inh -1 and E coli Lon conf 17*.
O=C(COC(=O)/C=C/c1ccc([N+](=O)[O-])cc1)NC(=O)NC1CCCCC1 was read as PAFAH1B3 FP inh -2, PAFAH2 inh 4, PAFAH1B2 FP inh 3, eLon inh -8, pPAFAH FP inh 6 and Rin1-Abl PPI inh 3.
O=C(CNC(=O)c1ccc(Br)o1)NNC(=O)c1ccccc1 was read as PAFAH1B3 FP inh 1, PAFAH2 inh 0, PAFAH1B2 FP inh -4, eLon inh 96*, Rin1-Abl PPI inh -4 and E coli Lon conf 4.
Screening Cc1cc(NC(=O)COC(=O)c2ccc(Cl)cc2)no1 returned eLon inh -6 and Rin1-Abl PPI inh -1.
For C=CCC[C@H](Cc1ccc(F)cc1)C(=O)OC[C@@H](Cc1c[nH]c2ccccc12)NC(=O)[C@@H](CC=C)CC(=O)N[C@@H](CO)Cc1ccccc1 the results were PAFAH1B3 FP inh -8, PAFAH2 inh -3, PAFAH1B2 FP inh 2, eLon inh -6, pPAFAH FP inh 14 and Rin1-Abl PPI inh 3.
`Cc1cc2oc(=O)cc(CN3CCN(Cc4ccccc4)CC3)c2cc1Cl` gave PAFAH1B3 FP inh 2, PAFAH2 inh 1, PAFAH1B2 FP inh 0, eLon inh 21*, pPAFAH FP inh 5, Rin1-Abl PPI inh 1 and E coli Lon conf -16.

Screens as filed in PubChem BioAssay.
